This experiment relates to VDR:RXRa (NR concentration 270 nM, RXRa partner concentration 90 nM). Put plainly: PBM binding z-score (relative to random genomic background probes); higher = stronger binding; sequences stand for … in GC…GCGATTGACAGCGTAGAATGAAGG
The protocol: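 Protein-binding microarray (Agilent 4x180K custom design, double-stranded 60-nt probes: 5' GC cap, 34-nt variable region, 24-nt constant primer region; full probe sequence given). Purified or IVT nuclear receptor:RXRα heterodimers (3:1 NR:RXRα, mostly 270:90 nM) or homodimers were incubated for 1 h in PBS with 2% milk and no ligand, then detected with Alexa488 antibodies. Fluorescence from o1-orientation probes (~5 replicates averaged) was converted to z-scores against 500 random hg19 background probes. Variable regions are seed direct-repeat (DR0–DR5) sites, all their single-nucleotide variants and half-site ablations.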
Sequence ATATGTAGGTTAGCGGGTCATTCAGTTTGCGCAT registered a PBM binding z-score of 4.74. The same measure for TCTCGGAGGACACGAAGGTCCGAGCTTTCCAGAG: 0.0624. The same measure for GGAACGAGGGCAAAGTTGCTAGCATCTGTCGACG: 1.01; for TCATATAGGTAAAGGTGAAAATCGAACGATATGA: 0.688; for ACAGACAGGTGATGAAGGCAACTCAGGCTATCAT: -0.257. Next, CGTCCAAGGTCATAGGAGGTCAGAGAAGACAGAT: 6.67; TCTAGATGGTCACGGAGGTCACACACGACGGGTA: 6.25. Turning to CTCGAAAGGTCGTGCTCAGGTGAGTGTACCAAAC, the PBM binding z-score was 3.44. The same measure for CCTAGCAGGTCAATCTGGGTCACTCAAGGCTTGA: 4.94; for TCGCCTAGGTCATTCAGGGGCCAGTATAGAAAGC: 3.06; for CGAACGAGGGCATGAGTTGATAGGAAATGCCGAT: 1.13.

The sequence TCGAGTAGTTTACCAATGGGGCATTCAGCTTTCT came in with a PBM binding z-score of -0.0762. ACTAGCAGGCCAAGTTTGGGTCACTCCAACAAAG: the PBM binding z-score was 0.642. Sequence TAGCCTAGGTGAGATCGGGCCAGTATACGCTATA returned a PBM binding z-score of -0.592. Next, ATCTCTCGGTAAGACTCAGTTCAGTGAAGAACGC: 0.848; ATCTCTAGGTAAAGATAATTCAGTGAATGCAAAT: 0.0441; TCTTGTAGATCAATCGAGGTTAAGAAAGTGCGCT: 1.75. Next, CCTATTAGTTGACCATAAGGGCAACTGAAGCTCG: 1.08; ATCTCTAGATAAGACTCAGTTCAGTGAAGAACGC: 0.209. The same measure for CGTCCAAGGTCAGCAGGTAAGTGAAAGCGACGTG: 2.55; for ACAGACAGGTGATGAAGGTAACTCCGGCTATCAT: 0.125; for CCGAGCAGGTTATGGGGCATTCAGGCAACGGTGA: -0.144. For the sequence TCATATAGGTCAAGGTGAAAGTCGAACGATATGA, the PBM binding z-score turned out to be 2.94. The same measure for CCTAGCAGGCCAGTCTGGGTCACTCAAGGCTTGA: 0.512.

The sequence CTCGAAAGGTCGTGCTCAGGTCAGTATACCAAAC displayed a PBM binding z-score of 5.19. Sequence ACTATTAGTTGACATAGGGCAACCGATACGACGC gave a PBM binding z-score of 0.569.

In turn, TACACAGGGTCAAAGGCCAGAGTACGAATGTCGA returned a PBM binding z-score of 4.89. In the case of CCGACTGCGGCAGAAAGGTTACCATACCATCCGG, the PBM binding z-score turned out to be 0.485. For the sequence CAAACTAGGTCAACGGTCAAAGTCGAGCCAACCA, the PBM binding z-score is 2.71. As for TAGCCTAGGTCAGGCGGGCCAGTATAGTGTCGGC, the PBM binding z-score came out at 0.804. Turning to ATCTCGAGGTAAGACTCAGTTCAGTGAAGAACGC, the PBM binding z-score came to 0.704.

TCATAAAGGTAAAGGTGAAAGTCGAACGATATGA displayed a PBM binding z-score of 0.948. CCTTACTGGTCACTCCAGGTTATAGCATCGGAGT registered a PBM binding z-score of 0.952. As for GCATTTAGGTAATACAAGGTGAAAGTCCGATTGT, the PBM binding z-score is 0.176.

CAAACTAGGTCACGAAAAGTCAAAGTCGAATGAC: the PBM binding z-score came out at 2.71. As to GCATATAGGTAATACAAGCTGAAAGTCCGATTGT, the PBM binding z-score is -0.105. Sequence CGAACTAGGTCATTCACAGGACAGTGAATAGTAA returned a PBM binding z-score of 2.53. The same measure for CAAACTATGTCAAGGTCAAAGTCGGTTTGTGCCA: 4.83. In turn, CAGCCTAGGTCAGGGACAGTATAGGAGGAACGTT showed a PBM binding z-score of 0.484. On to CTTCAAAGTTCAACTAAGGTAACGTAAAGCACGC, for which the PBM binding z-score was determined as 4.63.

Source of the values: the supplement of paper PMC6555819.
